hDAT+cocaine: modulates human dopamine transporter uptake under cocaine; LLC-PK1 hDAT cells, [14C]-dopamine uptake with cocaine IC80; actives deviate in either direction; B-score at 10 µM; actives 1.3% (n = 110,000); Q01959;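 active = Z score or B-score, a plate-position-corrected score, falls beyond the plate's 99.7% confidence bounds, in either direction; inactive = both scores lie inside the 99.7% bounds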;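 also: scored against the spread of the other compound wells on the same plate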
ERa SRC1 pot: enhances coactivator binding to human estrogen receptor alpha | AID 639 | P03372 | actives 1.3% (n = 86,000) | TR-FRET ERalpha-LBD/SRC-Cy5 coactivator binding, 2 h; 100 = basal binding, no effect | coactivator binding (% of control), % at 25.6 µM; in the data active = activity above about 200%;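 also: binding measured in presence of low estradiol as agonist stimulus; 0% = peptide alone without receptor and 100% = receptor with peptide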
ERa coact inh: blocks coactivator binding to human estrogen receptor alpha; actives 1.7% (n = 86,000); TR-FRET ER-alpha LBD / SRC-1 peptide, estradiol-bound; inhibition, % at 25.6 µM; in the data active = inhibition above about 50%;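 also: 0% = receptor plus peptide control and 100% = peptide only without receptor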
ERb coact inh: ER-beta (human) coactivator binding inhibition; TR-FRET ER-beta LBD / SRC1-Cy5 peptide binding; receptor agonist-loaded with 1 µM estradiol; AID 633; Q92731; actives 1.3% (n = 86,000); inhibition, % at 25.6 µM;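 active = compounds whose percent inhibition of the receptor-coactivator binding signal exceeds about 50% in the single-dose screen, limit read from the data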;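 also: 0% = receptor plus peptide wells without compound and 100% = peptide-only wells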
Target sequence (Q92731 whole entry, looked up, the tested form may be a part): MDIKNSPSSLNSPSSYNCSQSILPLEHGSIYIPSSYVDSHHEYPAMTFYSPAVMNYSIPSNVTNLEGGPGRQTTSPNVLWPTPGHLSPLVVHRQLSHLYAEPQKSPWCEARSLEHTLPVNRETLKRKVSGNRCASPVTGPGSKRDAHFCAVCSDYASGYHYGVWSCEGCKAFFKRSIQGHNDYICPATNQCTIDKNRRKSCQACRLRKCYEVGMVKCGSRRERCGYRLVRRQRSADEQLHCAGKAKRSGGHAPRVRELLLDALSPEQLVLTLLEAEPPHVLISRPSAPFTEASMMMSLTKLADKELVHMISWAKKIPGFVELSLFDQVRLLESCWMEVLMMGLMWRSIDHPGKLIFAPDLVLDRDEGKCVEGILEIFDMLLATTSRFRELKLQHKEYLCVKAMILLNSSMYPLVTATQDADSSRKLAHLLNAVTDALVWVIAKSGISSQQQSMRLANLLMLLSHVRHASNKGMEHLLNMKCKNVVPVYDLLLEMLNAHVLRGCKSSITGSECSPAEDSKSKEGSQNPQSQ
MT1-MMP txn act: MT1-MMP promoter transcription activation; HT1080 MT1-MMP promoter luciferase reporter, luminescence, overnight; hits give high values; activation factor at 10 µM; actives 0.16% (n = 86,000);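 active = activation factor of at least 2 for MT1-MMP transcription at 10 µM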
Active calls of the source: *; / = not tested or not shown; [ ] = dose if it differs, or a comment. In the library only some 3.8% were active in any assay of this set; here they are far more common.

SMILES	hDAT+cocaine	ERa SRC1 pot	ERa coact inh	ERb coact inh	MT1-MMP txn act
CCOc1cc(C2C(C(=O)c3ccc(C)o3)=C(O)C(=O)N2CCc2ccccc2)ccc1O (stereo not drawn)	-4.6*	136	-4	-5	1.1
Cc1nc2ncnn2c(N2CCN(C(c3ccccc3)c3ccccc3)CC2)c1C	3.2*	43	18	8	1.6
O=C(CSc1nc2ccccc2o1)NC(=O)NCc1ccco1	0.45	96	30	32	1.1
CCOC(=O)c1cn2c3c(c(F)c(F)c(F)c3c1=O)SC(N1CCCC1)=N2	/	268*[fluorescence artefact?]	14	-15	1.2
NC1=NC2(CCCCCC2)n2c(nc3ccccc32)N1	1.1	26	65*[fluorescence artefact?]	-6	1.1
COc1ccc(CCC(=O)NCc2ccco2)cc1	0.32	212*[fluorescence artefact?]	58*[fluorescence artefact?]	49	1
Oc1cc2c(cc1O)C1c3ccc(O)c(O)c3OCC1(O)C2 (stereo not drawn)	1.4	/	/	/	/
COCCn1c(C)cc(C(=O)CSc2nc(C)nc3sc4c(c23)CCC4)c1C	0.79	370*[fluorescence artefact?]	-6	7	1.1
O=C(Nc1ccc(OC(=O)c2ccco2)cc1)c1ccco1	-1.2	95	-6	2	1.2
O=C(c1ccc(Cl)cc1)c1ccccc1C(=O)N1CCOCC1	0.015	65	38	9	1.1
Cc1c(CCO)c(=O)n(-c2ccccc2)n1S(=O)(=O)c1ccc(Cl)cc1	-0.18	115	-2	-7	/
CCOc1ccc2cc(C#N)c(SCC(=O)NC(C)CC)nc2c1 (stereo not drawn)	-0.27	337*[fluorescence artefact?]	41	45	1.2
CCc1sc(C(=O)Nc2ccsc2C(=O)OC)cc1Br	-0.82	237*	11	0	1.2
CC(=O)NS(=O)(=O)c1ccc(NC(=O)c2ccc(Br)o2)cc1	-8.4*	89	4	1	1.2
Cc1onc(-c2ccccc2Cl)c1C(=O)NCc1cccnc1	-0.0014	102	52*	2	1.1
CCC(C)n1c(C)nc2c(c1=O)c1nc3ccccc3nc1n2-c1ccc2c(c1)OCCO2 (stereo not drawn)	/	256*[fluorescence artefact?]	44	31	1
O=C(NCC(=O)N(Cc1cccs1)C(C(=O)NC1CCCC1)c1ccncc1)c1ccco1 (stereo not drawn)	0.57	75	99*[fluorescence artefact?]	9	1
COc1ccc(NC(=O)C2CCN(C(=O)c3ccccc3)CC2)c(OC)c1	1.6	110	-9	0	1.2
O=C(C1=COCCO1)N1CCN(S(=O)(=O)c2cccc(Cl)c2Cl)CC1	0.45	107	-9	60*[fluorescence artefact?]	1
COC(=O)c1ccc(C(NC(=O)OCc2ccccc2)/C(=C/[C@@H](C)C(=O)NCc2ccc(S(C)(=O)=O)cc2)C(F)(F)F)cc1 (stereo partly drawn)	/	/	/	/	1.1
O=C(Cc1ccc(S(=O)(=O)N2CCOCC2)s1)Nc1nc2c(s1)CCCC2	2.3	23	83*	81*[fluorescence artefact?]	1.3
CCOC(=O)c1snc(C(=O)NC2CCCCC2)c1N	-0.041	118	-5	-5	1.5
Cc1cc(C2N=C(N)Nc3nc4ccccc4n32)c(C)n1-c1ccccc1Cl (stereo not drawn)	-0.23	135	15	7	1.1
S=c1[nH]nc(-c2ccc3ccccc3n2)o1	0.042	471*[fluorescence artefact?]	0	-2	/
CCN(CC)S(=O)(=O)c1ccc(C(=O)N2CCCCC2)cc1	-0.0095	95	-1	-1	1.1
SMILES	hDAT+cocaine	ERa SRC1 pot	ERa coact inh	ERb coact inh	MT1-MMP txn act
CCOC(=O)CN1C(=O)C(Sc2n[nH]c(-c3ccc(O)cc3)n2)CCc2ccccc21 (stereo not drawn)	0.95	/	/	/	/
COC(=O)CSc1nc2cc(OC)ccc2cc1C#N	0.25	129	21	-2	0.8
CCCCCCc1cc2cc(-c3nnc(-c4cc(OC)c(OC)c(OC)c4)o3)c(=O)oc2cc1O	1.2	224*[fluorescence artefact?]	18	0	1.1
Cc1onc(-c2ccccc2Cl)c1C(=O)Nc1nnc(-c2ccc(Br)cc2)s1	0.032	122	17	33	/
COc1cccc2sc(Nc3nnc(-c4cccs4)o3)nc12	-0.41	89	16	14	1.5
CCOC(=O)COc1cccc2c(=O)n(CC(=O)N3CCCc4ccccc43)ccc12	0.14	97	10	51*[fluorescence artefact?]	/
COc1ccccc1NC(C)=O	0.86	104	-1	6	1.3
CCCCC(=O)Nc1ccc(Cl)cn1	-0.7	113	4	-2	1.6
CCOC(=O)c1c(N2C(=O)Nc3cc(Cl)c(Cl)cc3N2O)sc2c1CCCCC2	3.8*	/	/	/	/
CC(C)N1CCc2c(sc(N)c2C#N)C1	0.87	73	28	37	1.1
Cc1ccc(S(=O)(=O)c2cc3c(=O)n4ccccc4nc3n(CC3CCCO3)c2=N)cc1C (stereo not drawn)	/	105	2	-1	1.1
C=C(C)C(=O)Nc1ccc(OC(F)(F)C(F)F)c(NC(=O)C(=C)C)c1	0.27	210*	-38	-14	1.1
O=C(NCc1nc2ccccc2[nH]1)C1=C[C@@H](C2CCCCC2)C[C@@H](OCCCCO)O1	-0.35	/	/	/	/
Cc1cc(N2C(=O)C3CC=CCC3C2=O)no1 (stereo not drawn)	-0.62	104	-5	1	1
Cn1c(NNC(=O)c2cccc3ccccc23)cc(=O)n(C)c1=O	-0.34	/	/	/	/
NC1=CC(=O)c2cccc3cccc1c23	-0.85	59	86*[fluorescence artefact?]	76*[fluorescence artefact?]	1.3
O=C(NCc1ccco1)c1ccc(Cn2c(=O)c3ccccc3n(Cc3cccc(Cl)c3)c2=O)cc1	-0.012	61	67*[fluorescence artefact?]	50	1.1
C[C@H](NC(=O)CCC1CCC(=O)N1)c1ccccc1 (stereo partly drawn)	-0.54	/	/	/	/
CCSc1nnc(NC(=O)CSc2nc(CC)nc3c2c(=O)n(C)c(=O)n3C)s1	-0.046	254*	-2	1	1
COCCCn1c(SCc2cccc(C(F)(F)F)c2)nc2cc(OC)c(OC)cc2c1=N	1.1	/	/	/	/
COc1cc(S(=O)(=O)Nc2c(C)cc(C)cc2C)ccc1Cl	-0.74	91	-1	63*[fluorescence artefact?]	1.1
Cc1ccc(/C=c2\sc3nc(-c4ccccc4Br)nn3c2=O)o1	/	60	85*[fluorescence artefact?]	66*	0.9
Cc1cccc(NC(=O)CSc2ncnc3c2oc2ccccc23)c1	-0.87	395*[fluorescence artefact?]	50*[fluorescence artefact?]	58*[fluorescence artefact?]	1.1
O=C(CSc1nnc2n(C3CCCC3)c(=O)c3ccccc3n12)N1CCCCCC1	2.2	96	0	11	1.3
COc1ccc(CNC(=O)c2cc(-c3cccs3)on2)cc1	0.27	156	76*	51*[fluorescence artefact?]	1.2
COc1ccccc1C1=NOC(C)(c2sc(-c3ccc(Cl)cc3)nc2C)C1 (stereo not drawn)	0.4	/	/	/	/
Cc1oc(-c2ccc(Cl)cc2)cc1-c1nn2c(-c3ccoc3C)nnc2s1	-0.96	59	79*	64*[fluorescence artefact?]	1.2
COC(=O)C(/C=N/OCc1ccc([N+](=O)[O-])cc1)NC(=O)c1cccc(Cl)c1 (stereo not drawn)	-0.3	395*[fluorescence artefact?]	24	20	/
Cc1ccc2nc(N/N=C/c3ccccc3C#N)nc(-c3ccccc3)c2c1	3.1*	/	/	/	/

Screening results (PubChem)
